Reference: PubChem BioAssay (NCATS)
Active and inactive are the calls of the source. Calls come from the whole dose curve; as a rule, active = well fitted curve in the direction sought with a large enough effect; inconclusive = small, poorly fitted or top-dose-only effect, or another doubt; inactive = no such curve, though single readings can be large; an effect the other way counts as inactive or inconclusive.

Target: Alpha-galactosidase (Coffea arabica) (UniProt Q42656)
Assay: Counterscreen for Glucocerebrosidase Inhibitors: qHTS Assay for Coffee Bean alpha-Galactosidase at pH 4.5 (AID 957)
Conditions: purified coffee bean alpha-galactosidase, fluorogenic substrate; series mostly up to 76.9 µM
Method in brief: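 Fluorogenic read-out: 4-methylumbelliferone at Ex 365/Em 440 nm after NaOH/glycine stop (pH 10). Enzyme 2 nM, 4-MU-alpha-galactoside 80 uM, citrate buffer pH 4.5, 20 min RT; normalized to no-enzyme and enzyme controls.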

Sequence of Alpha-galactosidase (Coffea arabica) (Q42656 whole entry, looked up): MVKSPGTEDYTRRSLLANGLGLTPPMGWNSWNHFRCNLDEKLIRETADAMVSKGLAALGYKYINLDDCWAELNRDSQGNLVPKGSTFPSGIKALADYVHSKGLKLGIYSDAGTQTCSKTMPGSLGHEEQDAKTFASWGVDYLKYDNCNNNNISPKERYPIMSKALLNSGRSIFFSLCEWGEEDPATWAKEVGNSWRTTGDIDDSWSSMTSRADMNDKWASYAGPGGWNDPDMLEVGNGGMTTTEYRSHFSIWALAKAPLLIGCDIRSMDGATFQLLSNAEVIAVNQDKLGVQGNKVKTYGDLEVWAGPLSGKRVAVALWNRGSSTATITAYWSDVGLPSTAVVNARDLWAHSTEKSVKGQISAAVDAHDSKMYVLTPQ

| Compound | outcome |
| --- | --- |
| O=C(/C=C\c1ccc(O)cc1)c1ccc(O)cc1O | inactive |
| N=c1ccn2c(n1)O[C@@H]1[C@@H](O)[C@H](CO)O[C@H]12 | inactive |
| CCNC(=O)[C@@H]1O[C@@H](n2cnc3c(N)nc(NCCc4ccc(CCC(=O)O)cc4)nc32)[C@H](O)[C@@H]1O | inactive |
| Cc1cccc(C)c1OC[C@@H](N)C(C)C | inactive |
| CN[C@]1(C)[C@@H]2CC[C@@H](C2)C1(C)C | inactive |
| C[C@@H]1CNCCN1S(=O)(=O)c1cccc2cnccc12 | inactive |
| CC(C)NC[C@H](O)c1ccc(NS(C)(=O)=O)cc1 | inactive |
| CCCCCCCCCCCCCCCCCC(=O)O[C@H](CC(=O)O)C[N+](C)(C)C | inactive |
| Oc1ccc([C@@H]2CNCCc3c2cc(O)c(O)c3Cl)cc1 | inactive |
| NCCCCNS(=O)(=O)c1cccc2c(Cl)cccc12 | inactive |
| CN(C)c1ccc(/C=C2/C(=O)Nc3ccccc32)cc1 | inactive |
| CCN(Cc1ccncc1)C(=O)[C@@H](CO)c1ccccc1 | inactive |
| C[C@H](N)C1CCC(C(=O)Nc2ccncc2)CC1 (stereo partly drawn) | inactive |
| CCN(CC)CCC[C@H](C)Nc1ccnc2cc(Cl)ccc12 | inactive |
| N=C1Sc2ccccc2C2=NCCCN12 | inactive |
| CSc1ccc2c(c1)[C@H](N1CCN(C)CC1)Cc1ccccc1S2 | inactive |
| CC[C@]1(O)C[C@H]2CN(CCc3c([nH]c4ccccc34)[C@](C(=O)OC)(c3cc4c(cc3OC)N(C=O)[C@H]3[C@@](O)(C(=O)OC)[C@H](OC(C)=O)[C@@]5(CC)C=CCN6CC[C@]43[C@H]65)C2)C1 | inactive |
| CN(C)CCCO[C@H]1[C@H]([C@H](O)CO)O[C@H]2OC(C)(C)O[C@@H]21 | inactive |
| C[C@H](N=C(NC#N)Nc1ccncc1)C(C)(C)C | inactive |
| FC(F)(F)c1cc(CO[C@@H]2CCCN[C@H]2c2ccccc2)cc(C(F)(F)F)c1 | inactive |

| Compound | outcome |
| --- | --- |
| CCCCC[C@H](O)CCCC(=O)O | inactive |
| COC(=O)[C@](C)(N)Cc1ccc(O)cc1 | inactive |
| CC(C)(C(=O)O)c1ccc([C@@H](O)CCCN2CCC(C(O)(c3ccccc3)c3ccccc3)CC2)cc1 | inactive |
| Nc1ncnc2c1ncn2[C@@H]1CCCO1 | inactive |
| O=C(O)CC[C@@H](NC(=O)c1ccccc1C(=O)O)C(=O)O | inactive |
| Oc1cc2c(cc1O)[C@H](c1ccccc1)CNCC2 | inactive |
| COc1cc2nc(N3CCN(C(=O)OCc4ccccc4)[C@H](C(=O)NC(C)(C)C)C3)nc(N)c2cc1OC | inactive |
| COc1cc(=O)n(C)c2c(OC[C@@H](O)C(C)(C)O)cccc12 | inactive |
| C[C@@H](C(=O)O)c1ccc(C[C@@H]2CCCC2=O)cc1 | inactive |
| CN1CCc2cc(Cl)c(O)cc2[C@H](c2ccccc2)C1 | inactive |
| CC(C)CN(C)c1nc(N)c(C(=O)N=C(N)N)nc1Cl | inactive |
| C[C@@H]1COc2c(N3CCN(C)CC3)c(F)cc3c(=O)c(C(=O)O)cn1c23 | inactive |
| CC[C@]1(O)C[C@H]2CN(CCc3c([nH]c4ccccc34)[C@](C(=O)OC)(c3cc4c(cc3OC)N(C)[C@@H]3[C@](O)(C(=O)OC)[C@H](OC(C)=O)[C@]5(CC)C=CCN6CC[C@]43[C@@H]65)C2)C1 | inactive |
| CC(C)C[C@H](NC(=O)[C@@H]1O[C@H]1C(=O)O)C(=O)NCCCCN=C(N)N | inactive |
| Nc1ncnc2c1ncn2[C@@H]1O[C@@H](CO)[C@H](O)[C@@H]1O | inactive |
| CCCCCCCCCCCCCCCCCCNC(=O)OC[C@@H](COP(=O)([O-])OCC[n+]1ccsc1)OC | inactive |
| CC[C@H](C)C(=O)O[C@H]1CCC=C2C=C[C@H](C)[C@H](CC[C@@H]3C[C@H](O)CC(=O)O3)[C@H]21 | inactive |
| Nc1nc2c(nc(Br)n2[C@@H]2O[C@H]3COP(=O)(O)O[C@@H]3[C@H]2O)c(=O)[nH]1 | inactive |
| S=C(S)O[C@@H]1C[C@@H]2C[C@H]1[C@@H]1CCC[C@H]21 | inactive |

Target: Alpha-galactosidase (Coffea arabica) (UniProt Q42656)
Assay: Counterscreen for Glucocerebrosidase Inhibitors: qHTS Assay for Coffee Bean alpha-Galactosidase at pH 5.9 (AID 998)
Conditions: coffee bean alpha-galactosidase enzyme assay; series mostly up to 76.9 µM
Method in brief: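 Enzyme 2 nM + cpd (0.7 nM–77 uM titration) + 4-MU-alpha-Gal 80 uM, pH 5.9 citrate/Tween-20, RT 20 min, NaOH/glycine stop pH 10, fluor 365/440. Normalized to no-enzyme and full-activity controls; Hill-fit AC50.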

| Compound | outcome |
| --- | --- |
| O=C(/C=C\c1ccc(O)cc1)c1ccc(O)cc1O | inactive |
| N=c1ccn2c(n1)O[C@@H]1[C@@H](O)[C@H](CO)O[C@H]12 | inactive |
| CCNC(=O)[C@@H]1O[C@@H](n2cnc3c(N)nc(NCCc4ccc(CCC(=O)O)cc4)nc32)[C@H](O)[C@@H]1O | inactive |
| Cc1cccc(C)c1OC[C@@H](N)C(C)C | inactive |
| CN[C@]1(C)[C@@H]2CC[C@@H](C2)C1(C)C | inactive |
| C[C@@H]1CNCCN1S(=O)(=O)c1cccc2cnccc12 | inactive |
| CC(C)NC[C@H](O)c1ccc(NS(C)(=O)=O)cc1 | inactive |
| CCCCCCCCCCCCCCCCCC(=O)O[C@H](CC(=O)O)C[N+](C)(C)C | inactive |
| Oc1ccc([C@@H]2CNCCc3c2cc(O)c(O)c3Cl)cc1 | inactive |
| NCCCCNS(=O)(=O)c1cccc2c(Cl)cccc12 | inactive |
| CN(C)c1ccc(/C=C2/C(=O)Nc3ccccc32)cc1 | inactive |
| CCN(Cc1ccncc1)C(=O)[C@@H](CO)c1ccccc1 | inactive |
| C[C@H](N)C1CCC(C(=O)Nc2ccncc2)CC1 (stereo partly drawn) | inactive |
| CCN(CC)CCC[C@H](C)Nc1ccnc2cc(Cl)ccc12 | inactive |
| N=C1Sc2ccccc2C2=NCCCN12 | inactive |
| CSc1ccc2c(c1)[C@H](N1CCN(C)CC1)Cc1ccccc1S2 | inactive |
| CC[C@]1(O)C[C@H]2CN(CCc3c([nH]c4ccccc34)[C@](C(=O)OC)(c3cc4c(cc3OC)N(C=O)[C@H]3[C@@](O)(C(=O)OC)[C@H](OC(C)=O)[C@@]5(CC)C=CCN6CC[C@]43[C@H]65)C2)C1 | inactive |
| CN(C)CCCO[C@H]1[C@H]([C@H](O)CO)O[C@H]2OC(C)(C)O[C@@H]21 | inactive |
| C[C@H](N=C(NC#N)Nc1ccncc1)C(C)(C)C | inactive |
| FC(F)(F)c1cc(CO[C@@H]2CCCN[C@H]2c2ccccc2)cc(C(F)(F)F)c1 | inactive |

| Compound | outcome |
| --- | --- |
| CCCCC[C@H](O)CCCC(=O)O | inactive |
| COC(=O)[C@](C)(N)Cc1ccc(O)cc1 | inactive |
| CC(C)(C(=O)O)c1ccc([C@@H](O)CCCN2CCC(C(O)(c3ccccc3)c3ccccc3)CC2)cc1 | inactive |
| Nc1ncnc2c1ncn2[C@@H]1CCCO1 | inactive |
| O=C(O)CC[C@@H](NC(=O)c1ccccc1C(=O)O)C(=O)O | inactive |
| Oc1cc2c(cc1O)[C@H](c1ccccc1)CNCC2 | inactive |
| COc1cc2nc(N3CCN(C(=O)OCc4ccccc4)[C@H](C(=O)NC(C)(C)C)C3)nc(N)c2cc1OC | inactive |
| COc1cc(=O)n(C)c2c(OC[C@@H](O)C(C)(C)O)cccc12 | inactive |
| C[C@@H](C(=O)O)c1ccc(C[C@@H]2CCCC2=O)cc1 | inactive |
| CN1CCc2cc(Cl)c(O)cc2[C@H](c2ccccc2)C1 | inactive |
| CC(C)CN(C)c1nc(N)c(C(=O)N=C(N)N)nc1Cl | inactive |
| C[C@@H]1COc2c(N3CCN(C)CC3)c(F)cc3c(=O)c(C(=O)O)cn1c23 | inactive |
| CC[C@]1(O)C[C@H]2CN(CCc3c([nH]c4ccccc34)[C@](C(=O)OC)(c3cc4c(cc3OC)N(C)[C@@H]3[C@](O)(C(=O)OC)[C@H](OC(C)=O)[C@]5(CC)C=CCN6CC[C@]43[C@@H]65)C2)C1 | inactive |
| CC(C)C[C@H](NC(=O)[C@@H]1O[C@H]1C(=O)O)C(=O)NCCCCN=C(N)N | inactive |
| Nc1ncnc2c1ncn2[C@@H]1O[C@@H](CO)[C@H](O)[C@@H]1O | inactive |
| CCCCCCCCCCCCCCCCCCNC(=O)OC[C@@H](COP(=O)([O-])OCC[n+]1ccsc1)OC | inactive |
| CC[C@H](C)C(=O)O[C@H]1CCC=C2C=C[C@H](C)[C@H](CC[C@@H]3C[C@H](O)CC(=O)O3)[C@H]21 | inactive |
| Nc1nc2c(nc(Br)n2[C@@H]2O[C@H]3COP(=O)(O)O[C@@H]3[C@H]2O)c(=O)[nH]1 | inactive |
| S=C(S)O[C@@H]1C[C@@H]2C[C@H]1[C@@H]1CCC[C@H]21 | inactive |
